# Mtb FBA inh: inhibitors of M. tuberculosis fructose-bisphosphate aldolase. 2.3% of 360,000 active. purified M. tuberculosis FBA, fluorescence read-out. inhibition, % at 1 µM; in the data active means inhibition above about 27%;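 further: 0% = vehicle and 100% = reference inhibitor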
# Target sequence (P9WQA3 whole entry, looked up): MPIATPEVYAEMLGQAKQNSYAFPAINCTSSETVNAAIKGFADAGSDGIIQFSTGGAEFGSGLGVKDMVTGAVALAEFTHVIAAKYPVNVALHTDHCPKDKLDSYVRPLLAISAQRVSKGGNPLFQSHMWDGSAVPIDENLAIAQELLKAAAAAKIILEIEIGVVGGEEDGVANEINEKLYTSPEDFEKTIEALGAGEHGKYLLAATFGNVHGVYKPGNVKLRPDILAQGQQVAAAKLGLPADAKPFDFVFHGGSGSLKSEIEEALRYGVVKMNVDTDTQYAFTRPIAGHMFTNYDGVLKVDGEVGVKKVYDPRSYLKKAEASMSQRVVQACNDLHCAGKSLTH
# Rv3671c protease: inhibitors of M. tuberculosis serine protease Rv3671c. inhibition, % at 5.96 µM. 0.048% of 320,000 active; in the data active means inhibition above about 38%;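 further: extracellular domain of Rv3671c used as enzyme; 0% = enzyme with DMSO and 100% = no enzyme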
# BH1578 lux ind: quorum light induction in luxS cqsA deficient V. cholerae | V. cholerae BH1578 lux reporter, luminescence, 6 h | AID 588436 | activation, % at 18.7 µM | 0.16% of 350,000 active; in the data active means activation mostly above about 9.7%, no sharp cut-off
# GDH-TPI inh: inhibits GDH-TPI coupling enzymes, artifact for Mtb FBA screen. GDH-TPI coupled enzyme counterscreen, NADH absorbance. inhibition, % at 4.8 µM. 1.2% of 360,000 active. AID 588335; in the data active means inhibition above about 30%;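 further: 0% = DMSO wells and 100% = wells lacking the enzyme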
# Mtb UGM inh: Mtb UDP-galactopyranose mutase inhibition. P9WIQ1. purified UGM, fluorescence polarization probe displacement. inhibition, % at 10 µM. 0.06% of 320,000 active. AID 504406; in the data active means inhibition above about 10%, passing the limit was not always enough
# RecA intein inh: Mtb RecA intein splicing inhibition | P9WHJ3 | cell-free RecA intein splicing, fluorescence | inhibition, % (test concentration not listed) | 0.75% of 290,000 active | AID 2221; in the data active means inhibition above about 30%;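 further: 0% = vehicle wells and 100% = reference inhibitor control wells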
# The depositor's hits bear a star; i = inactive; x = not tested or not shown; + = active, no number. Rows were chosen to be rich in hits. Some 4.1% of all compounds tested hit in one or more screens of this group.
SMILES,Mtb FBA inh,Rv3671c protease,BH1578 lux ind,GDH-TPI inh,Mtb UGM inh,RecA intein inh
OC(c1ccc(-c2ccccc2)cc1)c1ncc(-c2ccc(F)cc2)[nH]1 (centres undefined),0.5,x,-0.9,1.8,x,x
CC(C(=O)Nc1ccc(F)cc1Cl)N1CCN(S(=O)(=O)c2cccs2)CC1 (centres undefined),-1.8,8.2,3.1,4.0,x,x
CCN1CCN(Cc2c(O)c(Cl)cc3c(C)cc(=O)oc23)CC1,+,-2.9,-0.1,7.8,7.4,-94.2
Cc1ccc(C(=O)/C=C/c2ccc(F)cc2)o1,-2.7,0.2,i,39.1*,-1.9,-2.5
Cc1cc(N)c2ccccc2n1,-4.0,5.0,i,-7.3,0.1,0.5
COCCn1c(SCC(=O)N2CCCC2)nnc1-c1ccoc1C,129.7*,3.4,i,-8.1,4.6,0.0
CCCCCC(=O)Nc1ccc2oc(-c3cncc(Br)c3)nc2c1,2.1,3.2,i,-4.6,0.8,-2.5
O=C(NCc1cccnc1)c1cnc2n(c1=O)CCS2,2.2,9.6,i,-1.4,-0.4,1.2
COc1ccc(CNc2ncnc3c2[nH]c2ccccc23)cc1,16.8,-1.1,-1.4,10.3,0.3,5.8
CN(C)c1ccc(/C=N/n2c(COc3ccccc3)n[nH]c2=S)cc1,0.3,8.3,-0.6,34.6*,x,-0.3
CCCCn1c(=O)[nH]c(=O)c2c1nc(-c1ccc(C#N)cc1)n2C1CCCC1,166.2*,3.9,-0.3,7.4,2.7,0.3
COc1ccc2cc3cc(C(=O)NCC4COc5ccccc5O4)oc3nc2c1 (centres undefined),152.1*,1.3,x,30.4,1.6,-2.9
Cc1c(CCC(=O)NC2CC2)c(=O)oc2c(C)c(O)ccc12,+,0.5,-0.5,20.6,-1.3,-125.9
Cc1ccccc1-n1c(O)c(C=Nc2ccc(N(C)C)cc2)c(=O)[nH]c1=O,-9.3,-12.7,-0.4,43.4*,-0.3,-2.0
CCOCC(=O)Nc1cc(-c2cn3cccnc3n2)ccc1C,+,3.2,2.6,14.0,-2.7,-7.6
Cc1ccc(C(=O)/C=C/NCc2ccc(F)cc2)cc1,0.6,-7.0,i,26.0,0.6,-1.0
COc1ccc(/C=C(/NC(=O)c2ccco2)C(=O)Nc2ccc(C(=O)O)cc2)cc1,-2.2,-2.0,-0.3,12.1,0.4,4.7
NC(=O)C1=C(c2ccccc2)c2ccccc2C1=O,2.2,x,42.8*,11.9,x,x
CC(C)(C)c1ccc(OCCCn2ccnc2)cc1,1.0,7.4,-0.4,-20.0,2.2,-2.2
CC(C)(C)c1ccc(C(=O)Nc2ccc(Oc3cccnc3)nc2)cc1,0.2,-1.1,i,-9.4,-2.8,x
O=C(O)c1ccc(N/N=C/c2ccc3c(c2)OCO3)cc1,-5.2,7.2,0.5,32.8*,-1.5,-3.7
Cn1c(=O)c(N=O)c(N)n(Cc2ccccc2)c1=S,-1.1,15.1,-11.1,31.7*,-1.5,11.5
CC1C[N+](=C2C=C(N3CCOCC3)CC(C)(C)C2)CC(C)O1 (centres undefined),4.9,-1.9,-0.4,61.4*,-1.7,1.2
COc1ccc(CCN(C)C(=O)c2ccc3c(=O)n4c(nc3c2)CCCCC4)cc1OC,-1.6,3.0,i,-1.9,-0.8,x
OCCN1CCN(c2ncnc3c2ncn3[C@H]2CN(Cc3ccc4c(c3)OCO4)C[C@@H](CO)O2)CC1,2.7,x,i,9.1,x,x
SMILES,Mtb FBA inh,Rv3671c protease,BH1578 lux ind,GDH-TPI inh,Mtb UGM inh,RecA intein inh
Cc1nc2ncnn2c(C)c1Cc1cccc(F)c1,4.5,7.9,-0.3,-12.9,0.0,0.6
CC1CCCCC1NC(=O)Cn1cnc2sccc2c1=O (centres undefined),1.0,x,i,5.3,x,x
N#Cc1ccc(C=NN2CCCCCC2)cc1,1.0,x,-4.5,41.2*,x,x
COc1cc(NC(=O)Cn2ncc(Cl)c(Cl)c2=O)c(C)cc1[N+](=O)[O-],-1.6,x,-0.3,3.0,x,53.0*
COc1ccc(Cl)cc1S(=O)(=O)Nc1ncn[nH]1,0.6,-4.4,-0.3,0.7,0.7,-1.0
Cc1ccc(NC(=S)Nc2ccc3nc(-c4ccccn4)c(-c4ccccn4)nc3c2)cc1C,-3.8,-13.3,-0.3,31.5*,3.1,x
CNC(=O)N(O)C1N(/N=C/c2cccnc2)C(=S)SC1(C)C (centres undefined),-1.0,6.8,i,16.9,-0.6,-11.3
CCOC(=O)N1CCC(NC(=O)c2ccc(Cl)cc2)CC1,1.3,1.8,-0.6,2.4,2.3,1.6
COc1ccc(C2=CC(c3ccco3)n3ncnc3N2)cc1 (centres undefined),70.8*,x,i,15.1,x,x
O=S(=O)(N/N=C\C=C\c1ccccc1)c1ccc(Cl)cc1,0.0,-3.1,i,58.8*,4.8,0.6
CCc1ccc2c(c1)C(c1ccc([N+](=O)[O-])cc1)=NNC(c1ccc(Br)cc1)=N2,-3.6,-10.1,-0.4,1.1,51.7*,1.5
COc1ccc([N+](=O)[O-])cc1NC(=O)C(C)OC(=O)C1CCC1 (centres undefined),2.2,-0.9,i,10.5,4.6,-1.4
Cc1cccc(NC(=O)c2cc([N+](=O)[O-])ccc2Cl)c1O,-4.3,1.1,i,-2.5,1.6,3.5
O=C1NC(=S)N/C1=C\c1cccnc1,0.4,-1.1,-0.6,13.8,-0.3,1.7
CCCc1nc2ccccc2c(=O)n1/N=C/c1ccc(O)cc1O,-0.2,7.6,-0.2,30.7*,0.2,-2.8
O=C(NC(=S)Nn1cnnc1)c1ccccc1Cl,-2.5,4.7,i,-1.3,13.2*,-1.7
O=C(N/N=C/c1c(O)n(-c2ccccc2Cl)c(=O)c2ccccc12)C1COc2ccccc2O1 (centres undefined),34.4*,15.9,-0.1,15.1,-0.6,5.8
CCCc1cc(=O)oc2cc(C)cc(OCC(=O)Nc3ccccn3)c12,22.8,-1.4,i,3.5,1.6,0.4
COc1ccc(-c2nc(C#N)c(N3CCc4ccccc4C3)o2)cc1OC,149.8*,3.7,2.1,40.8*,-0.3,-2.4
CC1=C(CC(=O)O)c2cc(F)ccc2C1=Cc1ccc(S(C)(=O)=O)cc1,-0.7,4.1,i,20.8,-0.9,x
CCCn1c2c(c(O)c(C(=O)Nc3ncccc3O)c1=O)CCCC2,-0.2,-1.5,i,34.2*,-2.6,-2.2
CC1(C)CC(=O)c2sc(NC(=O)CN3CCCCC3)nc2C1,0.7,-3.6,-1.0,34.4*,3.1,0.8
CCN1C(=O)NC(=O)/C(=C\c2cn(CC(=O)N3CCCCC3)c3ccccc23)C1=O,2.4,-17.6,i,0.8,40.6*,-3.6
COc1cc2cc(C(=O)N3CCN(Cc4ccc5c(c4)OCO5)CC3)c(=O)oc2cc1OC,+,2.1,-1.2,16.9,0.4,-100.9
CC(C)NC(=O)CSc1ccccc1C(=O)N1CCN(S(=O)(=O)Cc2ccccc2)CC1,1.6,x,i,3.2,x,x
C[C@]12c3[nH]c4cc(-c5ccco5)ccc4c3CCN1C(=O)[C@@H](CC(=O)NCCC1=CCCCC1)C[C@@H]2C(=O)N1CCOCC1,15.1,x,-1.6,5.5,x,x
COc1ccc(/C=C/C(=O)N/C(=C\c2ccco2)C(=O)NCCc2nc3ccccc3[nH]2)cc1,-2.8,2.9,-0.3,34.2*,-1.6,5.8

# Screening data deposited in PubChem BioAssay by several laboratories.
